This is part of a sample that, as a whole, favours compounds with a hit. Of some 79,000 tested, about 15% had one in any assay. Unmarked numbers belong to inactive results. The source made the active and inactive calls. Cut-off read from the data, not from the text of the source: active = growth inhibition above about 70%; inactive = the rest.
Columns and labels:
[1] = NCI Yeast Anticancer Drug Screen. Data for the rad50 strain (AID 155);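 note: 0% = growth of vehicle-only cultures of the same strain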; details: S. cerevisiae rad50 strain growth inhibition, stronger effect = higher value
In short: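 Vehicle-treated cultures provide the reference for the growth inhibition reported for compound-exposed, repair-deficient yeast.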

[2] = NCI Yeast Anticancer Drug Screen. Data for the mec2-1 strain (AID 157); details: S. cerevisiae mec2-1 strain, stronger effect = higher value
In short: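 Vehicle-treated cultures served as reference for growth inhibition of compound-exposed mec2-1 yeast.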

[3] = NCI Yeast Anticancer Drug Screen. Data for the sgs1 mgt1 strain (AID 161);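 note: 0% = growth of cultures given vehicle only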; details: S. cerevisiae sgs1 mgt1 strain, stronger effect = higher value
In short: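 Mutant yeast exposed to compound; growth scored against vehicle-only wells.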

[4] = NCI Yeast Anticancer Drug Screen. Data for the cln2 rad14 strain (AID 165);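 note: 0% = growth equal to vehicle treated cultures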; details: S. cerevisiae cln2 rad14 strain, stronger effect = higher value
In short: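 Each compound was tested on cln2 rad14 yeast. Inhibition of growth was calculated against vehicle-exposed controls.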

[5] = NCI Yeast Anticancer Drug Screen. Data for the bub3 strain (AID 167); details: S. cerevisiae bub3 mutant strain, stronger effect = higher value
In short: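 Mutant yeast screening strain plus compound; vehicle-treated cultures serve as the 0% inhibition reference.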

[6] = NCI Yeast Anticancer Drug Screen. Data for the mlh1 rad18 strain (AID 175); details: S. cerevisiae mlh1 rad18 strain growth inhibition, stronger effect = higher value
In short: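 Vehicle-treated cultures served as the reference for growth inhibition in a yeast strain carrying DNA damage repair alterations exposed to each compound.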

[7] = at 5.0 µM (retest, dose inferred, filed as 0.5)
[8] = at 50.0 µM (retest, dose inferred, filed as 5.0)

Row | SMILES | growth inhibition [1, 7] | growth inhibition [1, 8] | growth inhibition ([1]; at 50.0 µM) | growth inhibition [2, 7] | growth inhibition [2, 8] | growth inhibition ([2]; at 50.0 µM) | growth inhibition [3, 7] | growth inhibition [3, 8] | growth inhibition ([3]; at 50.0 µM) | growth inhibition [4, 7] | growth inhibition [4, 8] | growth inhibition ([4]; at 50.0 µM) | growth inhibition [5, 7] | growth inhibition [5, 8] | growth inhibition ([5]; at 50.0 µM) | growth inhibition [6, 7] | growth inhibition [6, 8] | growth inhibition ([6]; at 50.0 µM)
1 | c1ccc(Nc2cccc3ccccc23)cc1 | -4% | 95% (active) | 94.8% (active) | -5% | 81% (active) | 96.2% (active) | -3% | 62% | 95.8% (active) | -1% | 32% | 95.1% (active) | 43% | 95% (active) | 91.5% (active) | -1% | 88% (active) | 95.5% (active)
2 | CN(C)c1ccc(C(c2ccc(N(C)C)cc2)c2ccc3c(c2)OCO3)cc1 | 98% (active) | 66% | 95% (active) | 99% (active) | 62% | 94% (active) | 97% (active) | 85% (active) | 95.8% (active) | 98% (active) | 32% | 88.8% (active) | 99% (active) | 81% (active) | 90% (active) | 98% (active) | 90% (active) | 91.6% (active)
3 | N#CC1(C#N)C2C=CC(c3coc4cccc2c34)C1(C#N)C#N (configuration not stated) | 29% | 37% | 35.6% | 17% | 27% | 35.9% | 32% | 37% | 75% (active) | 19% | 27% | 19.2% | 22% | 47% | 58.2% | 26% | 47% | 57.9%
4 | O=C1C(=O)c2ccccc2C=C1Br | 50% | 99% (active) | 99% (active) | 91% (active) | 99% (active) | 99.2% (active) | 75% (active) | 99% (active) | 99.2% (active) | 67% | 99% (active) | 98.2% (active) | 93% (active) | 99% (active) | 98.7% (active) | 85% (active) | 99% (active) | 98.8% (active)
5 | CCOC(=O)CN1CCCC(C(=O)CC2(O)C3(Cl)C4(Cl)C5(Cl)C(Cl)(Cl)C6(Cl)C4(Cl)C2(Cl)C6(Cl)C53Cl)C1 (configuration not stated) | 62% | 98% (active) | 52.5% | 54% | 99% (active) | 49.9% | 61% | 99% (active) | 55% | 36% | 99% (active) | 71.2% (active) | 59% | 99% (active) | 48.5% | 87% (active) | 99% (active) | 50.3%
6 | CC(=O)O[C@H]1CC[C@]2(C)C34OC3C[C@]3(C)[C@@H](C(C)=O)CC[C@H]3[C@]43C=C[C@@]2(C1)C1C(=O)OC(=O)C13 (some centres not stated) | 10% | 60% | 88.2% (active) | 6% | 45% | 89.9% (active) | 5% | 48% | 75.9% (active) | 0% | 34% | 84.2% (active) | 2% | 42% | 92.4% (active) | -2% | 85% (active) | 93.2% (active)
7 | COc1cc(C2c3cc4c(cc3OC3(O)C=C(C)OC(=O)C23)OCO4)cc(OC)c1OC (configuration not stated) | 5% | -5% | 12.1% | 4% | -4% | 30% | 0% | -22% | 13.4% | 0% | 5% | 9.5% | -1% | -3% | 92.3% (active) | 1% | -10% | 29.9%
8 | CSc1cc(-c2cc3ccccc3o2)oc(=O)c1C#N | 6% | -8% | -1.6% | -1% | -10% | -6.6% | 3% | -11% | -24.4% | -9% | -6% | -4.5% | -5% | -8% | 40.1% | -4% | -11% | -23.9%
9 | O=C(NN1C(=O)C(Cl)C1c1ccc(O)cc1)c1ccccc1O (configuration not stated) | -4% | 78% (active) | 79.5% (active) | 13% | 79% (active) | 61% | 0% | 72% (active) | 69.9% | 13% | 63% | 44% | 11% | 90% (active) | 71.1% (active) | 20% | 91% (active) | 67.7%
10 | Cc1nc(C(N)=S)sc1C(=O)C/C(=N/N)C(=O)Nc1cccc(Cl)c1C | 8% | 24% | 26.1% | -5% | 14% | 29.6% | -7% | 23% | -4.95% | -28% | -15% | -15.2% | 5% | 23% | 6.25% | 11% | 7% | 37.1%
11 | CCCC#CC(O)(C(=O)OC1CCN(C)CC1)C1CCCCC1 (configuration not stated) | 34% | 55% | 63.5% | 36% | 53% | 45.1% | 12% | 69% | 65.9% | 41% | 55% | 53.5% | 23% | 56% | 58% | 46% | 79% (active) | 53.5%
12 | O=C(c1ccc(Cl)c([N+](=O)[O-])c1)c1ccc(Cl)c([N+](=O)[O-])c1 | 21% | 93% (active) | 59% | 12% | 94% (active) | 93.4% (active) | 13% | 90% (active) | 85% (active) | 1% | 80% (active) | 39.5% | -8% | 95% (active) | 96.2% (active) | 24% | 96% (active) | 96.7% (active)
13 | COC1=CC(=O)c2ncc(Cl)cc2C1=O | -4% | 97% (active) | 96% (active) | -2% | 92% (active) | 95.5% (active) | -9% | 89% (active) | 93.2% (active) | -10% | 96% (active) | 97.3% (active) | -40% | 88% (active) | 83.5% (active) | 28% | 97% (active) | 98.3% (active)
14 | CNc1cc(SC)nc(N)n1 | 3% | -7% | 89.7% (active) | -2% | -3% | 94.3% (active) | 1% | -9% | 92.8% (active) | -1% | 0% | 91.8% (active) | -1% | -1% | 75.4% (active) | 0% | -4% | 95% (active)
15 | CCCCC(CC)COP(=O)(OCC(CC)CCCC)OCC(CC)CCCC (configuration not stated) | 0% | 7% | 15.8% | 13% | -7% | 10.6% | 9% | 18% | -2.85% | 0% | -3% | 0.85% | -5% | -11% | -6.75% | -4% | -12% | 29.1%
16 | CN=C(N)N/N=C(\C)c1ccc2c(c1)Cc1cc(Cl)ccc1-2 | 34% | 37% | 98.8% (active) | 16% | 38% | 97% (active) | 13% | 97% (active) | 98.7% (active) | 8% | 56% | 93.1% (active) | 7% | 90% (active) | 98.7% (active) | 9% | 97% (active) | 98.5% (active)
17 | CCCCC1=NCCc2c1cc1c([nH]c3ccccc31)c2C | -3% | 57% | 9.2% | -19% | 7% | 46.2% | -8% | 85% (active) | 52.5% | -1% | 26% | 48% | -3% | 35% | 76% (active) | 3% | 97% (active) | 56.4%
18 | Cc1ccc2c(c1)C1(SC(C)C(=O)N1c1ccc(F)cc1)C(=O)N2 (configuration not stated) | 11% | 98% (active) | 99% (active) | 15% | 99% (active) | 98.8% (active) | 14% | 98% (active) | 98.8% (active) | 11% | 98% (active) | 97.8% (active) | 10% | 99% (active) | 98.6% (active) | 11% | 99% (active) | 99% (active)
19 | COC(=O)c1c2c(cc3c1CC1(Cc4cc5c(c(C)c4C1)CCC5)C3)CCC2 (configuration not stated) | 15% | 12% | -32.5% | 6% | 5% | -46.4% | 9% | 12% | -31.9% | -4% | 13% | -11.1% | 14% | 10% | -13.1% | 12% | 11% | -22.9%

Source: PubChem BioAssay (NCI)
